Our source for the binding signal values is publication PMC7862700, “An all-to-all approach to the identification of sequence-specific readers for epigenetic DNA modifications on cytosine”.

Common to all, as to test: DAPPL (digital affinity profiling via proximity ligation, sequencing); 10 mM Tris-HCl pH 7.5, 50 mM NaCl, 1 mM DTT, 4% glycerol, room temperature, 30 min; GST-TFs on glutathione beads, 16-mer random dsDNA library, 0.1% formaldehyde crosslink after washing; high values mean tight binding
For test [1], the target named is T1, FEV (Homo sapiens, UniProt Q99581 1-238).
T1 sequence: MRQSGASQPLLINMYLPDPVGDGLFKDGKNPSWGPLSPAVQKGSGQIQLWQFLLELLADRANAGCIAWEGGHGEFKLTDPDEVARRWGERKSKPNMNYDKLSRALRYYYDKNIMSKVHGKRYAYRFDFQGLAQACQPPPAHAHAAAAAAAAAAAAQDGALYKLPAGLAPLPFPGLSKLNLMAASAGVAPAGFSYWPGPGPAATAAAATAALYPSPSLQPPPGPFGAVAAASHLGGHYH
The note with it: protein: recombinant; tags: N-terminal GST; dsDNA, one strand shown. Summed up: (§1)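 Pools were built from human transcription factors expressed in yeast as GST fusions, captured on glutathione beads and DNA-barcoded, along with a tag-only sample. Incubation with 200 nmole of a 16-mer random double-stranded DNA library lasted 30 min at room temperature in Tris/NaCl/DTT/glycerol buffer, and was followed by washing, 0.1% formaldehyde crosslinking, proximity ligation, PCR amplification and Illumina NextSeq500 sequencing. Binding signal is the quotient of each hexamer's read frequency for a factor and its frequency for the tag-only sample.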

For test [2], the target named is ETV5 (Homo sapiens, UniProt P41161 1-510). The note with it: protein: recombinant; tags: N-terminal GST; dsDNA, one strand shown. Summed up:
as §1

The target of test [3] is HSF1 (Homo sapiens, UniProt Q00613 1-529). The settings on record: protein: recombinant; tags: N-terminal GST; chain copies: 3; dsDNA, one strand shown. Summed up: as §1
Test [4] deals with T2, SPIC (Homo sapiens, UniProt Q8N5J4 1-248).
T2 sequence: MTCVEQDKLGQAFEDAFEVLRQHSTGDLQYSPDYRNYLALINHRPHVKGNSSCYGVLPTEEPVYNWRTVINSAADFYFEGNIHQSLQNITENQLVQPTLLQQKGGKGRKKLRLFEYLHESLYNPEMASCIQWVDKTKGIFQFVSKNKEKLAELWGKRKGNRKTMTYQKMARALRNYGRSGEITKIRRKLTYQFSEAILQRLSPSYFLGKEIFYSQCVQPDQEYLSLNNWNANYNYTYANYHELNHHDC
The settings on record: protein: recombinant; tags: N-terminal GST; dsDNA, one strand shown. Summed up: as §1

Test [5] concerns the target ELF4 (Homo sapiens, UniProt Q99607 1-663). The settings on record: protein: recombinant; tags: N-terminal GST; dsDNA, one strand shown. Summed up: as §1
The target in test [6] is T3, ELK4 (Homo sapiens, UniProt P28324-2 1-405).
T3 sequence: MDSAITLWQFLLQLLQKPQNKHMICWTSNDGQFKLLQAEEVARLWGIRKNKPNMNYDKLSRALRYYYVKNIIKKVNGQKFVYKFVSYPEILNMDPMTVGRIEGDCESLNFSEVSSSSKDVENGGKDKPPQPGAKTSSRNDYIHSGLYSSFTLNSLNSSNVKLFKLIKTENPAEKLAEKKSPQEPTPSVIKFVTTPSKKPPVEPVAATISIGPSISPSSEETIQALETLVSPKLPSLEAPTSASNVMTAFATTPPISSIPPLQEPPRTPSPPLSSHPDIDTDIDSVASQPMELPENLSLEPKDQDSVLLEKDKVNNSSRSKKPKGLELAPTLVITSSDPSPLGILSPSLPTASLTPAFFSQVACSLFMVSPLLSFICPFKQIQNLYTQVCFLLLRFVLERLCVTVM
The settings on record: protein: recombinant; tags: N-terminal GST; dsDNA, one strand shown. The gist of the method: as §1

Test [7] concerns the target T4, ETV2 (Homo sapiens, UniProt O00321 1-342).
T4 sequence: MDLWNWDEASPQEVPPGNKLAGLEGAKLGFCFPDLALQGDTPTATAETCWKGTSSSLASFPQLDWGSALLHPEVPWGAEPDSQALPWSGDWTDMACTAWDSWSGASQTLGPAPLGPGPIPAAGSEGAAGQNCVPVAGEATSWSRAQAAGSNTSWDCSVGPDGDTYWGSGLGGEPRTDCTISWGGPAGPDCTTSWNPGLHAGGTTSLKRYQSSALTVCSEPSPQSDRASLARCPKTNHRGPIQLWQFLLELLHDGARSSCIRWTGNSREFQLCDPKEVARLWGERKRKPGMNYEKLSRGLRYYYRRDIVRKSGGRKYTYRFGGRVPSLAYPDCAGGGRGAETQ
The settings on record: protein: recombinant; tags: N-terminal GST; dsDNA, one strand shown. The gist of the method: as §1

For test [8], the target named is T5, ELF3 (Homo sapiens, UniProt P78545 1-371).
T5 sequence: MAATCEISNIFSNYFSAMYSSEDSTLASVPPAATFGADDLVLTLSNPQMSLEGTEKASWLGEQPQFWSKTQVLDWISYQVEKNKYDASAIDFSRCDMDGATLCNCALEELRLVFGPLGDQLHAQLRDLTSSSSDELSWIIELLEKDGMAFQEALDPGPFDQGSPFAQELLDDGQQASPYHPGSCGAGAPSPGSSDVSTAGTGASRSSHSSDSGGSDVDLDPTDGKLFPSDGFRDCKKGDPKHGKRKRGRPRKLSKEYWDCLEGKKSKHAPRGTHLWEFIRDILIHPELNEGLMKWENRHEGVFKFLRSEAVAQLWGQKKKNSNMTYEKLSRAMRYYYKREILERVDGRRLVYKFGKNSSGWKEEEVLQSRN
The note with it: protein: recombinant; tags: N-terminal GST; dsDNA, one strand shown. The gist of the method: as §1

In test [9] the target is CRX (Homo sapiens, UniProt O43186 1-299). The settings on record: protein: recombinant; tags: N-terminal GST; dsDNA, one strand shown. The gist of the method:
as §1

For test [10], the target named is ETV1 (Homo sapiens, UniProt P50549 1-477). The note with it: protein: recombinant; tags: N-terminal GST; dsDNA, one strand shown. The gist of the method: as §1
Test [11] has as its target T6, ERF (Homo sapiens, UniProt P50548 1-548).
T6 sequence: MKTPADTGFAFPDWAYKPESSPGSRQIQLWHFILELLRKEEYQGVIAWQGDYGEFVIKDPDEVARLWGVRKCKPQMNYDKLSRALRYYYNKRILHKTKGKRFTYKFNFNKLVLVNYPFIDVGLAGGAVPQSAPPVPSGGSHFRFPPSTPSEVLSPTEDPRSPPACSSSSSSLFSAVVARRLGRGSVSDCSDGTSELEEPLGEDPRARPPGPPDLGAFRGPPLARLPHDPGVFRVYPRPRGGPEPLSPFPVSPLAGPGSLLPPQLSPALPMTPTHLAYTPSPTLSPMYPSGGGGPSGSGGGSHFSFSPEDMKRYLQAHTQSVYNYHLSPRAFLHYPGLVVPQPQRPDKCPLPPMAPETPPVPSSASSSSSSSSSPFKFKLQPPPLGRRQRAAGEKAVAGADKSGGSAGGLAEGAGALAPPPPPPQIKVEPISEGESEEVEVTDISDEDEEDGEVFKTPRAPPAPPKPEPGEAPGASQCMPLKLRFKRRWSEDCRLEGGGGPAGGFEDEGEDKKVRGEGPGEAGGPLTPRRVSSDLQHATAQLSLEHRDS
The note with it: protein: recombinant; tags: N-terminal GST; dsDNA, one strand shown. Summed up: as §1

The target in test [12] is T7, ETV3L (Homo sapiens, UniProt Q6ZN32 1-361).
T7 sequence: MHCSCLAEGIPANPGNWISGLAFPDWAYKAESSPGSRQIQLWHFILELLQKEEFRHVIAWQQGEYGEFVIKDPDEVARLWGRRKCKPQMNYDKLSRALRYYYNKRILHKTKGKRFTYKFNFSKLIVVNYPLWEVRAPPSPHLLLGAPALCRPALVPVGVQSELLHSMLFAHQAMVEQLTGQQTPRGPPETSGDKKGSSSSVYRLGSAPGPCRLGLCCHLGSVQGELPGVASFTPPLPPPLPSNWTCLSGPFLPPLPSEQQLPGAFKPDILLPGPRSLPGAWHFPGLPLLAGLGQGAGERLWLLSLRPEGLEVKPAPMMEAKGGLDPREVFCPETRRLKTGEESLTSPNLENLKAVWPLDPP
The settings on record: protein: recombinant; tags: N-terminal GST; dsDNA, one strand shown. Summed up:
as §1

Test [13] deals with T8, ETS2 (Homo sapiens, UniProt P15036 1-469).
T8 sequence: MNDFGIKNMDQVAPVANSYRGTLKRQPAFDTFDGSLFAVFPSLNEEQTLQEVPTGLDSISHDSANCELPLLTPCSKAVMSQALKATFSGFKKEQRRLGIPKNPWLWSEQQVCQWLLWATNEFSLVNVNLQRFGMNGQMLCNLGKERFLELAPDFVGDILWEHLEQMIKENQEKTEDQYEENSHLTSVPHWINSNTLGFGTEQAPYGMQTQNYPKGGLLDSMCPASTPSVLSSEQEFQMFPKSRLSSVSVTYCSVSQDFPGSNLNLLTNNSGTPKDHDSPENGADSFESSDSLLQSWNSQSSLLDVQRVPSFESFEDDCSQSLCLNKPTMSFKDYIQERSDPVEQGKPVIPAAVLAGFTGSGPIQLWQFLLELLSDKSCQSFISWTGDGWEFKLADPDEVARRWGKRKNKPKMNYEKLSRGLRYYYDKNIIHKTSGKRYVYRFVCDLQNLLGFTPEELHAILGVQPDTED
The settings on record: protein: recombinant; tags: N-terminal GST; dsDNA, one strand shown. Summed up:
as §1

Test [14] addresses T9, SPDEF (Homo sapiens, UniProt O95238 1-335).
T9 sequence: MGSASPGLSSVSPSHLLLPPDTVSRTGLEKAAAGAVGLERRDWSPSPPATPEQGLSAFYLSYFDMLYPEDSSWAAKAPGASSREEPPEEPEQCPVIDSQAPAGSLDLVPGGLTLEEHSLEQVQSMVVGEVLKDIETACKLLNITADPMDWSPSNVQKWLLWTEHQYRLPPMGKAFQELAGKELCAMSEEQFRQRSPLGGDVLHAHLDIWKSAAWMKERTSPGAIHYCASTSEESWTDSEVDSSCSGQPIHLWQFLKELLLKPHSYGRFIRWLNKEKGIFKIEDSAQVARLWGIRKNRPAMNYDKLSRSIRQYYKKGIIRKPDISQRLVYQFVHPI
The note with it: protein: recombinant; tags: N-terminal GST; dsDNA, one strand shown. Summed up:
as §1

The target of test [15] is T10, ETV7 (Homo sapiens, UniProt Q9Y603 1-341).
T10 sequence: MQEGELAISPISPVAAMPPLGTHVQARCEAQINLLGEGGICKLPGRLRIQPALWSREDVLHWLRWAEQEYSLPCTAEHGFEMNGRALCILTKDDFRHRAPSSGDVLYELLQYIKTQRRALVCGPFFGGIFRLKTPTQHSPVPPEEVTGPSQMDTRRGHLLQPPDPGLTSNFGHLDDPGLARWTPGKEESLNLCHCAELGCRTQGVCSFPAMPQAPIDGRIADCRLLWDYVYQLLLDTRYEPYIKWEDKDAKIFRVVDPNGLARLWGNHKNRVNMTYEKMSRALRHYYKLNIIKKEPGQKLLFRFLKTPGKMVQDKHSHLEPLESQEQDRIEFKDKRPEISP
The settings on record: protein: recombinant; tags: N-terminal GST; dsDNA, one strand shown. Summed up:
as §1

The target in test [16] is T11, ELF5 (Homo sapiens, UniProt Q9UKW6-2 1-255).
T11 sequence: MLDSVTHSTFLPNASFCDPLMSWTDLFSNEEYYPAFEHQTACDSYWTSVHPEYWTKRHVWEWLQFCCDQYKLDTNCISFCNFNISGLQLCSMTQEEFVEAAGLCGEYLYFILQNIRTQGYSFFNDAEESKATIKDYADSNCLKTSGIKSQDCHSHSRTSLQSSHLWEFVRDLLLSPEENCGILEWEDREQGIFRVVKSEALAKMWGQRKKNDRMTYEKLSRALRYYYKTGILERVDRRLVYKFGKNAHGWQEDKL
The note with it: protein: recombinant; tags: N-terminal GST; dsDNA, one strand shown. Summed up:
as §1

The target of test [17] is T12, ETV3 (Homo sapiens, UniProt P41162-2 1-143).
T12 sequence: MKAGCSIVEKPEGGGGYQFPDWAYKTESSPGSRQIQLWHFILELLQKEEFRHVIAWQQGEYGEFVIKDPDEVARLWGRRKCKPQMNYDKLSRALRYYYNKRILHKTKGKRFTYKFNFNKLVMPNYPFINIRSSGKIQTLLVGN
The note with it: protein: recombinant; tags: N-terminal GST; dsDNA, one strand shown. The gist of the method:
as §1

Test [18] deals with ETV6 (Homo sapiens, UniProt P41212 1-452). The note with it: protein: recombinant; tags: N-terminal GST; dsDNA, one strand shown. Summed up: as §1
Sequence of ETV6 (P41212 whole entry): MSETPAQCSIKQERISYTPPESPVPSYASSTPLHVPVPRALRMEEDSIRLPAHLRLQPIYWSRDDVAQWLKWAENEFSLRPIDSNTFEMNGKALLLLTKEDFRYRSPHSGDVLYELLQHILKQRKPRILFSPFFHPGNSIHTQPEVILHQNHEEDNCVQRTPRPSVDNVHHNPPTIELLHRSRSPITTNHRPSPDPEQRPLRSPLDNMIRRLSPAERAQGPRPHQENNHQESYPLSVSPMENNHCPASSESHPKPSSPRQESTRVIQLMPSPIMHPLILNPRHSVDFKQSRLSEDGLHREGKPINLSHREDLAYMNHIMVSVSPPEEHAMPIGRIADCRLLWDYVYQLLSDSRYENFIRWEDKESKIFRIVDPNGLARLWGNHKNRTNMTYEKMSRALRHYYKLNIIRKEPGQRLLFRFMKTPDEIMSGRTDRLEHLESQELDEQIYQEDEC

Sequence of HSF1 (Q00613 whole entry): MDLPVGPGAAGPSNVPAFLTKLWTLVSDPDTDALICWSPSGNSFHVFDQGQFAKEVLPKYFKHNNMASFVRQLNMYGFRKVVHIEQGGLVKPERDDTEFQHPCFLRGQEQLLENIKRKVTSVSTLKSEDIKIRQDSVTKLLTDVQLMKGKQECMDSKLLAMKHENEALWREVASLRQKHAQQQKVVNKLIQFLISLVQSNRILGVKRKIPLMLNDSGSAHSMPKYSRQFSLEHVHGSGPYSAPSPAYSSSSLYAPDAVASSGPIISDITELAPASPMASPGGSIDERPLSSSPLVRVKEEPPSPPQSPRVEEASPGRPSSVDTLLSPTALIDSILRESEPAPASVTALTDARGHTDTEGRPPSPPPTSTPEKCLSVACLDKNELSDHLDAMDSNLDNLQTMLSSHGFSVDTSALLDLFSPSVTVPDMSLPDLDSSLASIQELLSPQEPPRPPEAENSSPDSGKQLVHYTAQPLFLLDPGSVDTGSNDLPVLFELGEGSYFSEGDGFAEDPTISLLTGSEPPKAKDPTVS
Sequence of ELF4 (Q99607 whole entry): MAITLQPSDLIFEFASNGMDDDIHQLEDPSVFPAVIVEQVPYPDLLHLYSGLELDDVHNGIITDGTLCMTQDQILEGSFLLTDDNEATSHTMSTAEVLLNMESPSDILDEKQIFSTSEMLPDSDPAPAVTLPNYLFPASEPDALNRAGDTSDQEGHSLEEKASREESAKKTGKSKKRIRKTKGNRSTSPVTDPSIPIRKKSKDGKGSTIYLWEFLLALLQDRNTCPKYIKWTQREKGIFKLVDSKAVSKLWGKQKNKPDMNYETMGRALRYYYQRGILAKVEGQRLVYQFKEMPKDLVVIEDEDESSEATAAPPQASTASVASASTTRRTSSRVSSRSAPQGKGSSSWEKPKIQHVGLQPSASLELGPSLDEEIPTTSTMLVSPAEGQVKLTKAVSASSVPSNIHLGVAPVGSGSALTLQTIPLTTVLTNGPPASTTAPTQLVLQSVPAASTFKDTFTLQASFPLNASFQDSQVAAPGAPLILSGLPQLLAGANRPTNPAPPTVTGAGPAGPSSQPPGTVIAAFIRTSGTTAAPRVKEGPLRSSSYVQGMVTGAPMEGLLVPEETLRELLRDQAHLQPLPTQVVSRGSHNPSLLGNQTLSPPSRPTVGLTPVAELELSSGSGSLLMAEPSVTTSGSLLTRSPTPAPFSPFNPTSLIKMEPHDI
Sequence of CRX (O43186 whole entry): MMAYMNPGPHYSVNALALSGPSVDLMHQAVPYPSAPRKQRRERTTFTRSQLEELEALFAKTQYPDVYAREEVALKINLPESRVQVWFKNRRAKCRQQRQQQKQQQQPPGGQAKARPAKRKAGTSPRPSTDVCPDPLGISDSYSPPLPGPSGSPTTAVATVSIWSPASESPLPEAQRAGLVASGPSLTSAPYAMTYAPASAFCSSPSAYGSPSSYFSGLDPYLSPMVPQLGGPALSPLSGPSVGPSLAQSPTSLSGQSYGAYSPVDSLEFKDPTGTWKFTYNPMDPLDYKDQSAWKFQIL
Sequence of ETV5 (P41161 whole entry): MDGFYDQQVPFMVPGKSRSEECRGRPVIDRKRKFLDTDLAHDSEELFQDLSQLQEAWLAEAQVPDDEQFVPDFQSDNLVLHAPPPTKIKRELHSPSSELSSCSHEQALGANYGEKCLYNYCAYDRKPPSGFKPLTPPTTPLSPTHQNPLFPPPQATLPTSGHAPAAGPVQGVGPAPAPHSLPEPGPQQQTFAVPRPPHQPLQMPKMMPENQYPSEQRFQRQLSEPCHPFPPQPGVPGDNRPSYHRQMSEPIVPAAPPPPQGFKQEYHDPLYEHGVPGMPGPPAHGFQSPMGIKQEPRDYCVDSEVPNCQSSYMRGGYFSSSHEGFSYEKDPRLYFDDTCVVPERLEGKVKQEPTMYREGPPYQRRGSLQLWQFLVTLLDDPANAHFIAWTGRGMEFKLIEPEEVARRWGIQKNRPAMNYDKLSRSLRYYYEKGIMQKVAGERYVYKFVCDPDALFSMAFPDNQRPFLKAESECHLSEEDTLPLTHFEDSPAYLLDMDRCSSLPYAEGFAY
Sequence of ETV1 (P50549 whole entry): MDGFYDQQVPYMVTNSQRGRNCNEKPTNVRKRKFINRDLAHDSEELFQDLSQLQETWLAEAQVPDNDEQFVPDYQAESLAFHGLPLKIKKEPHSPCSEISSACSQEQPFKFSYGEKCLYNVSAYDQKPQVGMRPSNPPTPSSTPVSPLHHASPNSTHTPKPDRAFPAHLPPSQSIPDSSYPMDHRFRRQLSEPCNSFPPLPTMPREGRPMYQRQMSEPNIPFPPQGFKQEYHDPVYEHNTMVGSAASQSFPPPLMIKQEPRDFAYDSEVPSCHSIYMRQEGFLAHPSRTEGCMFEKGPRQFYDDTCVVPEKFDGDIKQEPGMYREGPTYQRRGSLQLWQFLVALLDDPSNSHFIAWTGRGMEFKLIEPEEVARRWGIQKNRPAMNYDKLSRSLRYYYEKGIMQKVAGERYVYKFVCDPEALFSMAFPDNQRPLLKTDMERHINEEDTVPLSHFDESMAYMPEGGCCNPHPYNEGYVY

As to CTGCTG, the binding signal was 1.25 fold enrichment (6-mer frequency, TF over GST control) in test [1]; 1.25 fold enrichment (6-mer frequency, TF over GST control) in [2]; 1.09 fold enrichment (6-mer frequency, TF over GST control) in [3]; 1.47 fold enrichment (6-mer frequency, TF over GST control) in test [4]; 1.25 fold enrichment (6-mer frequency, TF over GST control) in test [5]; 1.27 fold enrichment (6-mer frequency, TF over GST control) in test [6]. Also, the binding signal in test [7] was 1.05 fold enrichment (6-mer frequency, TF over GST control); in [8], 1.13 fold enrichment (6-mer frequency, TF over GST control); in test [9] it was 1.01 fold enrichment (6-mer frequency, TF over GST control); in test [10] it was 1.17 fold enrichment (6-mer frequency, TF over GST control); in [11] it was 1.08 fold enrichment (6-mer frequency, TF over GST control); in test [12] it was 1.3 fold enrichment (6-mer frequency, TF over GST control). Further, the binding signal is 1.36 fold enrichment (6-mer frequency, TF over GST control) in test [13]; 1.26 fold enrichment (6-mer frequency, TF over GST control) in [14]; 1.13 fold enrichment (6-mer frequency, TF over GST control) in [15]; 1.27 fold enrichment (6-mer frequency, TF over GST control) in test [16]; 1.27 fold enrichment (6-mer frequency, TF over GST control) in test [17]; 1.22 fold enrichment (6-mer frequency, TF over GST control) in test [18].
